Screening results: PubChem, several laboratories
Sampled rows, rich in hits. Any-hit rate of the full collection: about 4.8%.
STAT1 activator: increases IFN-gamma driven STAT1 reporter signal | AID 932 | NIH 3T3 STAT1-luciferase reporter, luminescence; 100% = IFN-gamma alone, no compound | activation (% of control), % at 5.5 µM | 200,000 compounds, 2.6% hits;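 active = activation above the screen-wide mean activation plus 3 SD, cut at about 130% in these data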;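 note: raw ratio to IFN-gamma control signal so 100% means no change and 0% no light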
Wee1 stabilizer: blocks degradation of human Wee1 kinase; P30291; 220,000 compounds, 1.2% hits; HeLa Luc-Wee1K328M stability, luciferase luminescence; 100% = proteasome inhibitor MG132 effect; reporter increase, % at 5 µM; AID 1321;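 active = activation above the mean of all tested compounds plus 3 SD, set per screening run, cut at about 8.8% in these data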;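 note: cells exposed to compound for 20 h before luminescence read; 0% = DMSO alone and 100% = MG132 at 30 µM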
Target sequence (P30291 whole entry K328M): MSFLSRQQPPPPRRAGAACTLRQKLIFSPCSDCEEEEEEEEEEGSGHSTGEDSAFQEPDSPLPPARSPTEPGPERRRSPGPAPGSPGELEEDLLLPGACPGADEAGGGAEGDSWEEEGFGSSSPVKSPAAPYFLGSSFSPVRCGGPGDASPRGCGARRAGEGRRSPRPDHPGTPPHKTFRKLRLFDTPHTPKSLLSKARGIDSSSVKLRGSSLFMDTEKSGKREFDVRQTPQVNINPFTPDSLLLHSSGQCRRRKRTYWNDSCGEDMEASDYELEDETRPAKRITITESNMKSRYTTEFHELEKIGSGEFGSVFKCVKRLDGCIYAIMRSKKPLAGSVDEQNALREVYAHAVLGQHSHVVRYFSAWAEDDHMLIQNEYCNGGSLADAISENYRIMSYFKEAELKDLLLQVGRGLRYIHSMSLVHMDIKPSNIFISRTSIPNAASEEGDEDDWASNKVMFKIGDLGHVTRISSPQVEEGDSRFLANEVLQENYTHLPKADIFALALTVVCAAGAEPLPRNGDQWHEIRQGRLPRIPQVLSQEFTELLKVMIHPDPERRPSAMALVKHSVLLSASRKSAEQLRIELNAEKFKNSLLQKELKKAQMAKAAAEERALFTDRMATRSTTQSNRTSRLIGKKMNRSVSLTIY
APP 5'UTR act: activates APP 5'UTR luciferase reporter. SH-SY5Y APP 5'UTR luciferase reporter, luminescence; zero percent = DMSO vehicle wells. activation, % at 2 µM. 190,000 compounds, 1% hits;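 active = activation above a set limit, based on mean plus 3 SD of controls, cut at about 140% in these data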
NF-kB neuron act: NF-kB expression increase, human neuronal cells; NF-kB reporter expression; active compounds read high; fold change at 12.5 µM; 190,000 compounds, 1.6% hits; AID 1239; in the data active = fold change above about 3.3
Hsp70 act: transcriptional activators of Hsp70; HeLa Hsp70 promoter luciferase reporter, luminescence; scaled: vehicle 0, proteasome-inhibitor control 100%; activation, % at 10 µM; 200,000 compounds, 0.04% hits;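 active = activation above the mean across all tested compounds plus 3 SD, cutoff set per campaign, cut at about 5.5% in these data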;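 note: 100% = MG132 at 30 µM as the positive control and 0% = DMSO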
APP 5UTR inh: APP translation inhibition | 190,000 compounds, 0.82% hits | inhibition, % at 2 µM | SH-SY5Y APP 5'UTR-luciferase reporter, luminescence;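 active = inhibition above a set limit, derived from the sample mean plus 3 SD, cut at about 45% in these data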
STAT1 activ conf: STAT1 activation, confirmation assay | NIH 3T3 STAT1-luciferase reporter, IFN-gamma potentiation, luminescence; 100% = IFN-gamma EC80 alone, no compound | activation (% of control), % at 5.7 µM | shares compounds with STAT1 activator | AID 1262 | 1,200 compounds, 97% hits;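 active = activation above a set limit carried over from the earlier primary STAT1 screen, cut at about 140% in these data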;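 note: simple ratio to median IFN-gamma plus DMSO wells so 0% means no light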
NFkB act: NF-kappaB activation in STAT1 activator counter-screen; shares compounds with STAT1 activator; HEK293T NF-kB luciferase reporter, TNF-alpha stimulated, luminescence; 100% = TNF-alpha with vehicle only; activation (% of control), % at 5.7 µM; 1,200 compounds, 43% hits;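 active = activation above the mean of solvent-only control wells plus 3 SD, set per campaign, cut at about 130% in these data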;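 note: TNF-alpha given at a submaximal dose yielding about 80% of full reporter signal; values are well signal over median control so 100% means no change and 0% no light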
STAT3 act STAT1c: human STAT3 activation in STAT1 activator counter-screen; activation (% of control), % at 5.7 µM; U3A cells STAT3-luciferase reporter, IL-6, luminescence; cells lack STAT1; 100 = IL-6 alone, no compound effect; AID 1316; 1,200 compounds, 46% hits; shares compounds with STAT1 activator;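 active = activation above the solvent-only control well mean plus 3 SD, set per plate batch, cut at about 110% in these data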;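 note: 0% = no luminescence and 100% = median IL-6 plus DMSO wells; higher means more STAT3 reporter activation so hits are non-selective activators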
An asterisk follows results filed as active; · = no result shown.

SMILES	STAT1 activator	Wee1 stabilizer	APP 5'UTR act	NF-kB neuron act	Hsp70 act	APP 5UTR inh	STAT1 activ conf	NFkB act	STAT3 act STAT1c
Cc1nc(Nc2ccc3c(c2)OCO3)c2oc3ccccc3c2n1	110.9	0.9	-2.9	0.48	0.3	2.9	·	·	·
Cc1ccc(C(=O)Nc2ccc(F)cc2)o1	109.4	-0.9	19.7	1.56	-0.4	-19.7	·	·	·
COc1ccc(CNc2ccc3c(c2)nc(C)n3C)cc1	150.6*	3.0	85.1	1.72	0.3	-85.1	168.3*	127.1	115.5*
O=C(NC(=S)Nc1ncccn1)c1ccc(Cl)cc1Cl	174.0*	2.4	36.3	2.22	0.5	-36.3	218.3*	130.5	109.5
COc1ccccc1Oc1ncnc2c1cnn2-c1ccccc1	124.5	0.4	86.3	3.09	0.3	-86.3	·	·	·
C(=N\N=C\c1cccs1)/c1cccs1	166.8*	-2.3	90.9	3.28	0.0	-90.9	189.1*	128.4	105.9
Cc1ccccc1/C=C1\CCCc2ccccc2C1=O	158.3*	1.0	116.5	5.69*	-0.1	-116.5	195.0*	137.2*	110.4
COc1cccc(C(=O)Nc2ccc(C3CC3(Cl)Cl)cc2)c1 (centres undefined)	152.4*	6.0	94.1	5.73*	0.6	-94.1	192.7*	143.3*	104.4
CCN(CC)S(=O)(=O)c1ccc2[nH]cc(C(=O)NCCN3CCCCCC3)c(=O)c2c1	98.2	3.2	-3.2	1.07	-0.2	3.2	·	·	·
O=C(C1=C[C@H](c2coc3ccccc3c2=O)C[C@H](OCc2ccc(CO)cc2)O1)N1CCN(Cc2ccc3c(c2)OCO3)CC1	106.5	4.2	6.5	0.6	0.1	-6.5	·	·	·
C/C(=N\NC(=O)c1ccncc1)c1cccs1	120.4	0.4	-4.8	1.34	0.2	4.8	·	·	·
CC(=O)Nc1nc(-c2ccc([N+](=O)[O-])cc2)cs1	113.2	0.6	7.1	1.16	-0.3	-7.1	·	·	·
COCCn1c(C)cc(C(=O)CSc2nc3ccccc3o2)c1C	157.7*	4.6	177.3*	1.84	0.1	-177.3	215.5*	121.0	107.0
CC1=CN2C(=N)/C(=C/c3ccc(C)o3)C(=O)N=C2S1	201.1*	7.7	160.8*	4.3*	0.1	-160.8	249.4*	141.3*	103.5
O=S(=O)(Nc1ccccc1)c1ccc(-c2csnn2)cc1	·	0.2	·	·	·	·	·	·	·
O=C(O)Cc1ccccc1C(=O)O	98.5	-2.7	-6.5	0.95	-0.2	6.5	·	·	·
Cc1cc(C)nc(NC(=O)Nc2ccc3c(c2)OCO3)c1	155.8*	1.6	227.6*	3.02	0.2	-227.6	203.8*	128.0	99.4
O=C(NC1CCCC1)c1cc(-c2cccs2)on1	172.9*	1.0	121.2	9.67*	0.5	-121.2	204.9*	147.1*	114.6*
Cn1c(NC(=O)/C=C/c2ccc(Cl)c(Cl)c2)cc(=O)n(C)c1=O	104.4	2.8	11.5	1.11	-0.2	-11.5	·	·	·
Cc1ccc2c(c1)C(=NC1CCCCC1)c1cc3ccccc3nc1-2	191.5*	3.2	178.5*	5.27*	-0.1	-178.5	208.2*	125.4	149.8*
Cc1ccc(/C=C/C(=O)Nc2ccccc2C(N)=O)cc1	152.5*	3.0	183.4*	5.32*	-0.1	-183.4	179.8*	111.9	88.1
Cc1ccc(OCC(=O)Nc2ccccc2[N+](=O)[O-])c(Br)c1	159.5*	0.6	154.2*	5.7*	0.5	-154.2	201.8*	135.0*	108.8
Cn1c(/C=C/c2ccc([N+](=O)[O-])o2)nc2ccccc2c1=O	212.1*	0.0	-36.7	1.41	-0.2	36.7	121.3	134.1*	103.2
Cc1cc(C)c(C)c(OCC(=O)O/N=C(\N)c2ccccn2)c1	102.4	-1.1	·	1.43	-0.1	·	·	·	·
CCn1c(O)c(C=Nc2ccccc2)sc1=S	175.8*	4.4	191.3*	3.37*	0.1	-191.3	205.8*	139.3*	110.6*
SMILES	STAT1 activator	Wee1 stabilizer	APP 5'UTR act	NF-kB neuron act	Hsp70 act	APP 5UTR inh	STAT1 activ conf	NFkB act	STAT3 act STAT1c
COc1ccc(Cn2c(/C=C/c3ccccc3)nc3ccccc32)cc1	157.4*	0.1	·	6.13*	0.6	·	195.7*	150.4*	130.3*
COc1ccc(Nc2nc3ccc(C)cc3cc2C#N)c(OC)c1	94.2	-2.2	-4.3	1.24	-0.2	4.3	·	·	·
c1ccc(-c2csc(N3CCSCC3)n2)cc1	159.9*	-1.8	34.9	2.48	0.7	-34.9	129.1*	125.8	96.0
S=C(NCC1CCCO1)N1CCN(c2ccccc2)CC1 (centres undefined)	105.2	0.4	22.1	1.23	-0.3	-22.1	·	·	·
CC1(C)CC(=O)C(C=Nc2ccccc2C(=O)O)=C(O)C1	98.5	2.0	12.2	1.29	0.0	-12.2	·	·	·
Cc1nc2c(ccc3nc(NC(=O)c4ccc5c(c4)OCCO5)sc32)s1	168.5*	1.5	123.1	5.38*	-0.2	-123.1	230.0*	129.2	103.8
O=C(NC1=NCCS1)c1ccc(-c2ccc(Cl)cc2)o1	155.6*	7.5	118.9	4.62*	0.1	-118.9	186.9*	126.1	94.4
N#C/C(=C\c1ccc(N2CCOCC2)o1)c1nc2ccccc2[nH]1	160.1*	-1.2	155.7*	2.6	0.3	-155.7	254.8*	113.3	90.2
Cc1ccc(-n2nc(C(=O)N3CCOCC3)cc2-c2ccc(Cl)cc2)cc1	99.4	-1.9	19.0	0.81	-0.4	-19.0	·	·	·
O=C(CCC(=O)N1CCN(C2CCCCC2)CC1)Nc1nnc(C(F)(F)F)s1	95.5	0.0	8.0	1.08	-0.3	-8.0	·	·	·
CC1=NN(c2ccccc2)C(=O)/C1=C/c1c(O)n(-c2ccc(F)cc2)[nH]c1=O	152.6*	-3.3	39.0	1.48	-0.2	-39.0	176.6*	122.4	132.3*
Cc1ccccc1CSc1ncc(C#N)c(N)n1	165.7*	-2.6	2.9	2.19	-0.2	-2.9	169.2*	128.3	110.3
CN(C)c1cccc(C(=O)OCC(=O)N2CCc3ccccc3C2)c1	106.1	0.8	31.5	1.13	-0.2	-31.5	·	·	·
Cc1cccc2nc(COc3ccc(-c4ccccc4)cc3)cn12	162.6*	-3.0	38.7	2.3	0.0	-38.7	168.0*	109.7	115.3*
O=C1CC(c2ccc3c(c2)OCO3)c2cc3c(cc2N1)OCCO3 (centres undefined)	99.9	-0.8	-5.2	1.08	-0.1	5.2	·	·	·
O=C(/C=C/c1ccco1)Nc1ccc(N2CCCC2)cc1	158.5*	2.4	121.0	1.11	0.3	-121.0	187.0*	139.0*	112.9*
Cc1cccc(-c2cc3nc4c(c(N5CCCC(O)C5)n3n2)CCC4)c1 (centres undefined)	88.4	-3.7	2.2	0.37	0.1	-2.2	·	·	·
